Data on twelve molecules can be found in PubChem BioAssay (NCATS).

Assay [1] can be described thus: qHTS of pediatric cancer cell lines to identify multiple opportunities for drug repurposing: Confirmatory screen for OHS-50 cells (AID 1347128).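 Note: compound exposure lasted 48 h at 37 degrees C; nearly all actives have a fitted effect of over 55% in size.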 Note: potency is the fitted concentration of half-maximal effect. As to conditions: OHS-50 osteosarcoma cells viability; series mostly up to 45.9 µM. An outline of the steps: (§1)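 Viability after 48 h compound treatment at 37C, 500-1,000 cells/well, read as ATP luminescence with CellTiter-Glo. Primary screens used 11-point (MIPE, 0.78 nM-46 µM) or 8-point (NPC, 0.59 nM-46 µM) final concentrations; follow-up screens used 11-point dilutions.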

Assay [2] in a line: qHTS of pediatric cancer cell lines to identify multiple opportunities for drug repurposing: Confirmatory screen for SK-N-SH cells (AID 1347129).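 Note: cells exposed to compound for 48 h before viability read; nearly all actives have a fitted effect of over 60% in size.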 Note: potency is the fitted concentration of half-maximal effect. The conditions noted are these: SK-N-SH neuroblastoma cell viability; series mostly up to 46.1 µM. The gist of the method: as §1
Background: Quantitative high-throughput screening tests each substance at several concentrations.

Assay [3] relates to Zika virus NS2B-NS3 protease. As to the kind of experiment: Primary screen GU AMC qHTS for Zika virus inhibitors (AID 1347154). Note: nearly all actives have a fitted effect of over 70% in size. Note: potency is the fitted concentration of half-maximal effect. The conditions noted are these: Zika NS2B-NS3 unlinked protease, AMC fluorogenic substrate; series mostly up to 54.1 µM. An outline of the steps: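 Unlinked Zika NS2B hydrophilic domain–NS3 protease complex at 25 nM in 10 mM Tris-HCl pH 8.0, 0.01% Tween 20, with an AMC peptide substrate. Fluorescence change (340/450 nm) over 15 min at room temperature, normalized to controls, fitted to 4-parameter Hill.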

The target in assay [4] is N-terminal Xaa-Pro-Lys N-methyltransferase 1 (Homo sapiens) (UniProt Q9BV86). Briefly: qHTS Assay for Inhibitors of N-terminal methyltransferase 1 (NTMT1): LOPAC validation of the NTMT1 SAHH-coupled ThioGlo3 Assay (AID 1347143).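 Note: SAH from peptide methylation measured as thiol fluorescence via SAHH coupling and ThioGlo3; nearly all actives have a fitted effect of over 70% in size.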 Note: potency is the fitted concentration of half-maximal effect. The conditions noted are these: recombinant NTMT1, SAHH-coupled ThioGlo3 fluorescence; series mostly up to 114 µM. The gist of the method:
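Recombinant human NTMT1 (125nM) was pre-incubated 1 min at room temperature with compounds over a concentration range, then a mix of 100uM SAM, 10uM SAHH and 15uM ThioGlo3 (concentrations in added reagent) was added. ThioGlo3 fluorescence (ex 340/em 450nm) after 30 min was normalized to the initial reading.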

Assay [5] relates to Zika virus NS2B-NS3 protease (unlinked). As to the kind of experiment: Optimization of GU AMC qHTS for Zika virus inhibitors: Unlinked NS2B-NS3 protease assay (AID 1347151). Note: nearly all actives have a fitted effect of over 80% in size. As to conditions: recombinant ZIKV NS2B-NS3 protease, fluorogenic AMC substrate; series mostly up to 52.5 µM. The gist of the method: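 Noncovalent complex of NS2B hydrophilic domain and NS3 protease domain, 25 nM final, in 10 mM Tris-HCl pH 8.0, 0.01% Tween 20. AMC fluorescence change over 15 min at room temperature was fitted to a 4-parameter Hill equation.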

Inconclusive results are not listed. The source made the active and inactive calls. Calls come from the whole dose curve; as a rule, active = well fitted curve in the direction sought with a large enough effect; inconclusive = small, poorly fitted or top-dose-only effect, or another doubt; inactive = no such curve, though single readings can be large; an effect the other way counts as inactive or inconclusive.

N-terminal Xaa-Pro-Lys N-methyltransferase 1 (Homo sapiens), sequence (Q9BV86 whole entry, looked up): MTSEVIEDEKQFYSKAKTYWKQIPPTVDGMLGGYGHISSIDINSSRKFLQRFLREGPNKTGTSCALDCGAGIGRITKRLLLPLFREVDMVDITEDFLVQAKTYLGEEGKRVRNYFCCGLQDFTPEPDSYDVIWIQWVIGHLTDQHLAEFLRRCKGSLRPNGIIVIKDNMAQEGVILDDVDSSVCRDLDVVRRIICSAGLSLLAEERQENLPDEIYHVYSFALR

Consider `CC[C@@]1(O)C(=O)OCc2c1cc1n(c2=O)Cc2c-1nc1ccccc1c2/C=N/OC(C)(C)C`, for which the Potency in assay [1] was 0.0369 µM (active); in assay [2], 1.87 µM (active); in assay [3], 14.4 µM (active).

Regarding `O=c1[nH]sc2cc(Cl)ccc12`, the Potency entry in assay [2] and in assay [3] was “inactive” throughout.

Take `CC(=O)[C@@]1(O)CC[C@H]2[C@@H]3C[C@H](C)C4=CC(=O)CC[C@]4(C)[C@H]3CC[C@@]21C`: the Potency result in assay [1], in assay [2] and in assay [3] was “inactive” throughout.

Regarding `C[C@H]1C[C@H]2[C@@H]3CCC4=CC(=O)C=C[C@]4(C)[C@H]3C(=O)C[C@]2(C)[C@@]1(O)C(=O)CO`, the Potency result in assay [2] and in assay [3] was “inactive” in each case.

As for `N=C(N)c1ccc(OCCCOc2ccc(C(=N)N)cc2)cc1`, the Potency entry in assay [1], in assay [2] and in assay [3] was “inactive” each time.

Take `Brc1ccc([C@H]2CN3CCSC3=N2)cc1`: in assay [4], the Potency is 79.4 µM (active).

Take `C[N+](C)(C)CCO`: the Potency entry in assay [4] and in assay [5] was “inactive” throughout.

Consider `C[C@]12CCC(=O)C=C1CC[C@@H]1[C@@H]2[C@@H](O)C[C@@]2(C)[C@H]1CC[C@]2(O)C(=O)COC(=O)CCC(=O)O`, for which the Potency result in assay [1], in assay [2] and in assay [3] was “inactive” each time.

As to `CCOC(=O)O[C@]1(C(=O)OCCl)CC[C@H]2[C@@H]3CCC4=CC(=O)C=C[C@]4(C)[C@H]3[C@@H](O)C[C@@]21C`, the Potency result in assay [1], in assay [2] and in assay [3] was “inactive” in each case.

With `Cn1cnc2c(NCc3ccccc3)nc(NCCO)nc21`, the Potency result in assay [4], in assay [5] and in assay [3] was “inactive” in each case.

For `CN(C)CCN(Cc1ccsc1)c1ccccn1`, the Potency result in assay [2] and in assay [3] was “inactive” in each case.

Consider `CCC(=O)O[C@]1(C(=O)COC)[C@@H](C)C[C@H]2[C@@H]3CCC4=CC(=O)C=C[C@]4(C)C3(F)[C@@H](O)C[C@@]21C` (stereo not given in full), for which the Potency entry in assay [1], in assay [2] and in assay [3] was “inactive” each time.
